ClpP mod – qHTS Assay for Activators of ClpP; purified B. subtilis ClpP, FRET peptide cleavage, 20 min; Potency, µM (series often up to 57.5 µM), for inactives: top-dose activity change, negative = active; hit rate 1.9% among 340,000; AID 651965, 2013; active = well fitted falling curve with a large enough effect; inconclusive = small, poorly fitted or top-dose-only effect; inactive = no such curve, though single readings can be large or run the other way; also: potency is read from the fitted curve at half-maximal effect; the source files actives as falling curves though it sought activators and does not explain the sign; nearly all actives have a fitted effect of over 65% in size
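Buffer: 100 mM Tris/HCl pH8, 100 mM KCl, 0.05% low protease BSA, 2.5% glycerol, 0.01% Tween-20. ClpP 10 microg/mL final; 20 min RT; delta FRET normalized to ADEP and DMSO controls.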
p53 reactivation – mutant p53 re-activation in reporter cells | H1299 p53-A138V BP100-luciferase reporter, luminescence, 24 h | Potency, µM (doses to about 92.2 µM), for inactives: at the highest dose activity change, positive = activation, usual class: activators | hit rate 0.063% among 320,000 | AID 504706; also: potency is read from the fitted curve at half-maximal effect; % of control where 0% means no effect; nearly all actives have a fitted effect of over 45% in size
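p53-null H1299 cells stably carrying temperature-sensitive p53-A138V and a BP100-luciferase reporter were pinned with compounds (4-point, 1:5 series) and held 24 hrs at 37 deg C. Luminescence was read 10 min after detection reagent.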
uPA generation – cell surface uPA generation inhibition. cell surface uPA generation assay, qHTS. hit rate 0.31% among 330,000. Potency, µM (highest dose often 38.3 µM), for the others: top-dose activity change, negative = inhibition, hits mostly inhibitors. AID 540303; active = well fitted inhibition curve with a large enough effect; inconclusive = small, poorly fitted or top-dose-only effect; inactive = no such curve, though single readings can be large or run the other way; tested in mouse RAW 264.7 cells; also: potency is read from the fitted curve at half-maximal effect; % is scaled to controls: 0 for no effect and ±100 for the full control effect; nearly all actives have a fitted effect of over 55% in size
B2AR arrestin – beta2AR (human) beta-arrestin recruitment activity; P07550; beta-arrestin recruitment to beta2AR, cell-based reporter; Potency, µM (titrated, usually from 46.1 µM), for the others: at the top dose activation, most hits filed as activators; hit rate 0.02% among 330,000;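 also: potency is read from the fitted curve at half-maximal effect; 0% = DMSO controls and full agonism = EC100 isoproterenol or metaproterenol; nearly all actives have a fitted effect of over 65% in size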
Giardia killer – kills Giardia lamblia | Giardia lamblia trophozoite viability | activity change, % at 7.66 µM, hits read low | hit rate 0.15% among 340,000; in the data active = activity change below about -80%; inconclusive = between about -30% and that limit;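 also: parasites exposed to compound for two days anaerobically before the ATP read; % is scaled to controls: 0 for no effect and ±100 for the full control effect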
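Compounds were tested on trophozoites seeded at 100 cells/well and held 48 hrs at 37 deg C anaerobically. An ATP-based luminescent kit measured the remaining live cells.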
Mito fusion yeast – blocks mitochondrial division or promotes mitochondrial fusion; S. cerevisiae fusion-defective mutant growth rescue, CellTiterGlo 48 h; Potency, µM (highest dose often 46.1 µM), inactives show at the highest dose growth rescue (activation), hits mostly activators; hit rate 0.23% among 320,000; also: potency is read from the fitted curve at half-maximal effect; % of control where 0% means no effect; nearly all actives have a fitted effect of over 45% in size
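Luminescent cell viability in 1536-well qHTS format served as the measure of rescued growth in ts fusion-mutant S. cerevisiae cultured on non-fermentable YPEG for 48 hours at 37C.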
The depositor's hits bear a star; ? = inconclusive; nt = no result given. Rows were chosen to be rich in hits. Some 2.1% of all compounds tested hit in one or more screens of this group. Unless noted, calls follow the shape of the dose curve; as a rule, active = well fitted curve in the direction sought with a large enough effect; inconclusive = small, poorly fitted or top-dose-only effect, or another doubt; inactive = no such curve, though single readings can be large; an effect the other way counts as inactive or inconclusive.

SMILES | ClpP mod | p53 reactivation | uPA generation | B2AR arrestin | Giardia killer | Mito fusion yeast
Cc1ccc(-c2nc3ccc(Cl)cn3c2Nc2ccccc2C)s1 | 12.0% | nt | nt | nt | nt | nt
NS(=O)(=O)c1ccc(CCNC(=O)C2CCN(S(=O)(=O)c3c(Cl)cccc3Cl)CC2)cc1 | nt | -1.2% | 4.5% | -0.6% | -6.7 | 1.6%
CCc1cc2c(=O)c(-c3cnn(-c4ccccc4)c3)c(C)oc2c(CN2CCCCC2)c1O | 28.2µM* | 4.0% | nt | 0.1% | -9.0 | 7.0%
Cc1ccc(O)c(-c2cc(-c3ccc(F)cc3)no2)c1 | -1.2% | nt | 10µM* | 0.4% | ? | -7.4%
CCCOc1ccc(-c2nc(C#N)c(N3CCN(C)CC3)o2)cc1 | 31.6µM* | -5.0% | 8.2% | -0.6% | 0.5 | -9.5%
Cc1c(C(=O)N/N=C/c2ccccc2)[nH]c2ccc(Cl)cc12 | -0.9% | ? | 2.82µM* | -0.5% | 11.2 | -1.6%
COc1ccc(Cl)cc1NC(=O)CN(C)C(=O)c1cn2ccccc2n1 | -9.2% | -2.1% | 11.2µM* | -0.9% | -19.9 | -4.3%
COc1cc2c(cc1NC(=O)c1cc(-c3cccnc3)nc3ccc(C)cc13)oc1ccccc12 | 20µM* | -1.2% | nt | -0.1% | 24.4 | 0.9%
Cc1cccc(-c2nnc(SCCOc3ccc4c(C)cc(=O)oc4c3)o2)c1 | 10µM* | -6.0% | -5.7% | -0.1% | -4.9 | -4.4%
Cc1ccc(CN2C(=O)c3ccccc3Sc3ccc(C(=O)NC4CCCCC4)cc32)cc1 | -8.2% | nt | nt | nt | nt | nt
CCCCn1nc(C(=O)NCC(c2cccs2)N2CCOCC2)c2ccccc2c1=O (centres undefined) | -0.9% | 3.3% | 11.2µM* | 0.3% | -5.4 | 17.7%
COc1ccc2nc(SCc3cccc(C)c3)nc(C)c2c1 | 25.1µM* | ? | 3.3% | -0.2% | 2.9 | 6.8%
COc1cccc(CN(C)C(=O)C2CC(=O)N(c3ccc4c(c3)OCCO4)C2)c1 (centres undefined) | 14.1µM* | -3.5% | 0.4% | 0.1% | 6.5 | -1.3%
C(#Cc1ccccc1)Cn1nnc2ccccc21 | 28.2µM* | ? | -12.8% | 0.0% | -12.8 | 5.9%
O=C1NC(=O)/C(=C/c2ccc3c(c2)OC(F)(F)O3)S1 | nt | nt | nt | nt | nt | 3.66µM*
Cc1ccccc1-c1cc2nc(C)c(C)c(=O)n2[nH]1 | 29.1% | 25.9% | 2.4% | -0.3% | -2.7 | -2.3%
CCC(C)Sc1ccc(-c2nc3ccc(C)cn3c2NC2CCCCC2)cc1 (centres undefined) | 4.1% | 8.1% | -36.1% | -0.1% | -11.7 | -6.0%
CCCOc1cc(C)nc(-c2ccccc2O)n1 | 1.2% | 8.5% | 6.1% | -1.7% | -13.5 | -2.0%
Cc1ccnc2ccc(N)cc12 | -13.2% | nt | nt | nt | nt | nt
COc1ccc(C(=O)NC(=S)NNC(=O)c2cnccn2)cc1 | -2.4% | -5.5% | -1.3% | -0.2% | 6.8 | -2.9%
Cc1cc(C)cc(NC(=O)C(CC(C)C)NC(=O)C2CCCCC2)c1 (centres undefined) | 1.9% | nt | nt | nt | nt | nt
O=c1[nH]c2cc3c(cc2cc1CN(Cc1cccnc1)Cc1nnnn1Cc1ccco1)OCCO3 | 14.1µM* | -9.5% | nt | -0.1% | -7.1 | 0.1%
CCc1ccc(/C=N/NC(=O)c2cc(C)on2)s1 | 2.82µM* | ? | -5.7% | 0.2% | 0.4 | -5.8%
Cc1ccc2c(c1)c1ncnc(N3CCOCC3)c1n2C | 36.4% | ? | -11.6% | -0.4% | 2.5 | -0.5%
CCN(CC)c1nn2c(=O)c(C(=O)NCCc3ccc(C)cc3)cnc2s1 | 15.8µM* | nt | nt | nt | nt | nt
SMILES | ClpP mod | p53 reactivation | uPA generation | B2AR arrestin | Giardia killer | Mito fusion yeast
Clc1ccccc1-c1nnc2sc(-c3ccncc3)nn12 | -1.3% | -3.0% | -5.6% | 0.3% | -7.5 | 0.7%
COC(=O)c1ccccc1NC(=O)c1cc2sccc2n1C | 31.6µM* | 9.1% | nt | -0.2% | -4.4 | -0.3%
COc1cccc(-c2noc(CCCC(=O)NCc3ccco3)n2)c1 | -1.0% | nt | nt | nt | nt | nt
CCNC(=O)c1ccc2nc(-c3ccccc3)c(-c3ccccc3)nc2c1 | 4.0% | nt | nt | nt | 0.1 | nt
COc1ccc(Cl)cc1C(=O)OCC(=O)c1c(N)n(C)c(=O)n(C)c1=O | -5.7% | nt | nt | nt | nt | nt
O=C(NCc1ccc(F)cc1)c1cccc(N2CCCS2(=O)=O)c1 | -5.4% | nt | nt | nt | nt | nt
COc1ccccc1-c1ccc(/C=C2/C=C(CC(C)C)OC2=O)o1 | 35.5µM* | 15.5% | 4.0% | -0.3% | -16.9 | ?
Cc1cc(C)c(C#N)c(SCc2ccccc2C)n1 | -0.3% | -7.4% | 3.2% | -0.1% | 9.3 | 7.08µM*
N#Cc1cnc2c(-c3ccccc3)c(-c3ccccc3)nn2c1N | 31.6µM* | 0.2% | -1.7% | -1.4% | 4.8 | 0.4%
COc1ccc(OC)c(/C=N/NC(=O)CCc2ccc(O)c(O)c2)c1 | 8.91µM* | 2.6% | -4.3% | -1.1% | 2.2 | 3.1%
COc1ccc(-c2c3c(cc(C)[n+]2[O-])oc2ccc(OC)cc23)cc1 | ? | -6.1% | -7.3% | -0.6% | -16.1 | 12.5%
COC(=O)C1=CN(C)C=C(C(=O)OC)C1c1ccccc1Cl | 78.4% | -9.3% | -1.4% | 0.1% | 8.9 | 8.6%
CCCNC(=O)c1ccc2nc(-c3ccccc3)c(-c3ccccc3)nc2c1 | 28.2µM* | 3.5% | 4.8% | -0.9% | 8.7 | 17.5%
CCOc1ccccc1-c1nc(C(N)=O)c2c(n1)n(-c1ccc3c(c1)OCO3)c(=O)n2C | -8.7% | nt | nt | nt | nt | nt
O=C(Nc1ccc(Oc2ccc3ccccc3c2)cc1)c1ccco1 | 15.8µM* | -10.7% | -1.6% | -0.2% | -7.6 | 20.2%
CC(C)OC(=O)CSc1nc(N)c(C#N)c(-c2ccco2)c1C#N | 20µM* | -1.6% | -2.3% | -0.2% | -1.0 | 4.8%
O=C(CN1C(=O)S/C(=C\c2ccccc2Cl)C1=O)NCCCn1ccnc1 | nt | -6.1% | 3.5% | 0.1% | -6.8 | 3.98µM*
O=C(NCCO)c1ccc2[nH]c3ccccc3c2c1 | 25.1µM* | -2.0% | -3.1% | 0.5% | 11.1 | -5.8%
CC(=O)Nc1ccc(S(=O)(=O)Nc2ccccc2C(=O)NCc2cccnc2)cc1 | nt | 0.9% | 0.6% | -0.2% | 1.8 | 10µM*
Cc1cccn2c(=O)c3cc(C(=O)NCCCN4CCCC4=O)n(C)c3nc12 | 15.8µM* | 7.6% | -6.9% | -0.2% | 9.9 | 1.0%
COc1cccc(CNC(=O)C2CCCN(c3nn4cc(-c5ccc(C)cc5)nc4s3)C2)c1 (centres undefined) | -3.8% | nt | nt | nt | nt | nt
CC1CCCCN1C(=S)Nc1ccc2nc3n(c(=O)c2c1)CCCCC3 (centres undefined) | 28.2µM* | 4.1% | -5.7% | -0.4% | 4.7 | -3.2%
N#Cc1ccc(-c2cccs2)nc1SCc1ccc(Cl)cc1Cl | -14.9% | nt | nt | nt | nt | nt
COc1ccccc1CNC(=O)c1ccc(N2Cc3cccc(OC)c3Oc3ncccc32)s1 | -25.6% | nt | nt | nt | nt | nt

Bioassay records deposited in PubChem by National Center for Advancing Translational Sciences (NCATS).
